Test results from PubChem BioAssay AID1159580 (chemical genetic matrix, 2015).
Where “and” joins values, the source holds several entries; their conditions need not be identical. Equal entries are not always repeated. Among all 5,500 compounds or so, about 2,000 (36%) were called active. Inconclusive results (about 18%) are left out. Rule as the data show it: active = normalized growth mostly below about 0.91 (no sharp cut-off); inconclusive = no clear call, values can overlap the other calls; inactive = mostly above about 0.92. Some of the results follow.

Assay: chemical genetic growth profiling, strain panel (AID 1159580);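 also: tested at 20 µM; growth read once vehicle control cultures reached saturation at 30 °C; 1 = growth at the plate median or of vehicle wells; lower values mean less growth of the strain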
Conditions: S. cerevisiae deletion strains, growth OD

Measured: normalized growth

OC[C@@H](O)[C@@H](O[C@@H]1O[C@H](CO)[C@@H](O)[C@H](O)[C@H]1O)[C@H](O)[C@@H](O)CO
inactive: locus YAL013W, strain DEP1, stronger effect = lower value 1.01 | locus YAL021C, strain ccr4, stronger effect = lower value 0.998 | locus YAL026C, strain drs2, stronger effect = lower value 0.982 | locus YAL030W, strain snc1, stronger effect = lower value 0.993 | locus YBL061C, strain skt5, stronger effect = lower value 1.01 | locus YBR009C, strain hhf1, stronger effect = lower value 1 | locus YBR021W, strain FUR4, stronger effect = lower value 1.03 | locus YBR023C, strain chs3, stronger effect = lower value 1 | locus YBR171W, strain sec66, stronger effect = lower value 0.989 | locus YBR229C, strain ROT2, stronger effect = lower value 1.01 | locus YBR231C, strain swc5, stronger effect = lower value 0.996 | locus YBR279W, strain paf1, stronger effect = lower value 0.979 | locus YCL011C, strain gbp2, stronger effect = lower value 0.989 | locus YCL016C, strain dcc1, stronger effect = lower value 1.01 | locus YCL029C, strain bik1, stronger effect = lower value 1.02 | locus YCL061C, strain MRC1, stronger effect = lower value 1 | locus YCL069W, strain vba3, stronger effect = lower value 0.972 | locus YCR088W, strain abp1, stronger effect = lower value 0.989 | locus YDL005C, strain med2, stronger effect = lower value 0.985 | locus YDL035C, strain GPR1, stronger effect = lower value 1.03 | locus YDL040C, strain nat1, stronger effect = lower value 0.989 | locus YDL074C, strain BRE1, stronger effect = lower value 1.01 | locus YDL101C, strain DUN1, stronger effect = lower value 1.01 | locus YDL134C, strain PPH21, stronger effect = lower value 1.01 | locus YDL185W, strain tfp1, stronger effect = lower value 1.01 | locus YDL192W, strain arf1, stronger effect = lower value 1.01 | locus YDR001C, strain nth1, stronger effect = lower value 0.996 | locus YDR069C, strain doa4, stronger effect = lower value 0.981 | locus YDR101C, strain arx1, stronger effect = lower value 1 | locus YDR137W, strain rgp1, stronger effect = lower value 1 | locus YDR150W, strain NUM1, stronger effect = lower value 0.998 | locus YDR159W, strain sac3, stronger effect = lower value 0.986 | locus YDR162C, strain NBP2, stronger effect = lower value 0.979 | locus YDR195W, strain ref2 0.958 | locus YDR297W, strain sur2, stronger effect = lower value 0.992 | locus YDR318W, strain mcm21, stronger effect = lower value 1.04 | locus YDR334W, strain swr1, stronger effect = lower value 0.984 | locus YDR335W, strain msn5, stronger effect = lower value 0.992 | locus YDR388W, stronger effect = lower value 1.01 | locus YDR392W, strain spt3, stronger effect = lower value 0.951 | locus YDR502C, strain sam2, stronger effect = lower value 0.994 | locus YEL003W, strain gim4, stronger effect = lower value 0.989 | locus YEL037C, strain rad23, stronger effect = lower value 0.966 | locus YEL061C, strain CIN8 (second series), stronger effect = lower value 0.977 | locus YEL061C, strain CIN8, stronger effect = lower value 1 | locus YER015W, strain faa2, stronger effect = lower value 1 | locus YER016W, strain bim1, stronger effect = lower value 0.996 | locus YER110C, stronger effect = lower value 1.02 | locus YER111C, strain swi4, stronger effect = lower value 0.972 | locus YER155C, strain BEM2 (second series), stronger effect = lower value 1.02 | locus YER155C, strain BEM2, stronger effect = lower value 0.987 | locus YER167W, strain BCK2, stronger effect = lower value 1.06 | locus YFR010W, strain ubp6, stronger effect = lower value 0.969 | locus YGL078C, strain dbp3, stronger effect = lower value 0.987 | locus YGL086W, strain mad1, stronger effect = lower value 1.03 | locus YGL167C, strain pmr1, stronger effect = lower value 1.01 | locus YGL173C, strain kem1, stronger effect = lower value 1 | locus YGL227W, strain vid30, stronger effect = lower value 0.99 | locus YGL240W, strain doc1, stronger effect = lower value 0.99 | locus YGL248W, strain PDE1, stronger effect = lower value 1.01 | locus YGL253W, strain hxk2, stronger effect = lower value 0.999 | locus YGR078C, strain PAC10, stronger effect = lower value 1.02 | locus YGR135W, strain pre9, stronger effect = lower value 1.03 | locus YGR229C, strain SMI1, stronger effect = lower value 1.02 | locus YGR252W, strain gcn5, stronger effect = lower value 1.07 | locus YHR013C, strain ard1, stronger effect = lower value 0.989 | locus YHR027C, strain rpn1, stronger effect = lower value 1 | locus YHR030C, strain SLT2, stronger effect = lower value 1 and 0.993 | locus YHR079C, strain IRE1 (second series), stronger effect = lower value 1.01 | locus YHR079C, strain IRE1, stronger effect = lower value 1.02 | locus YHR094C, strain hxt1, stronger effect = lower value 1.01 | locus YHR129C, strain ARP1, stronger effect = lower value 1.01 | locus YHR142W, strain chs7, stronger effect = lower value 0.998 | locus YHR200W, strain rpn10, stronger effect = lower value 1.02 | locus YIL066C, strain RNR3, stronger effect = lower value 1.01 | locus YIL073C, strain SPO22, stronger effect = lower value 1.1 | locus YIL125W, strain kgd1, stronger effect = lower value 1.01 | locus YIR030C, strain dcg1, stronger effect = lower value 1.01 | locus YJL092W, strain hpr5, stronger effect = lower value 0.991 | locus YJL095W, strain BCK1 (second series), stronger effect = lower value 1 | locus YJL095W, strain BCK1, stronger effect = lower value 1.02 and 0.987 | locus YJL115W, strain asf1, stronger effect = lower value 0.98 | locus YJL129C, strain trk1, stronger effect = lower value 1.01 | locus YJL134W, strain LCB3, stronger effect = lower value 1.01 | locus YJL154C, strain vps35, stronger effect = lower value 0.984 | locus YJL164C, strain tpk1, stronger effect = lower value 1 | locus YJL166W, strain qcr8, stronger effect = lower value 0.998 | locus YJL168C, strain set2, stronger effect = lower value 1.01 | locus YJL187C, strain SWE1 (second series), stronger effect = lower value 1.01 | locus YJL187C, strain SWE1, stronger effect = lower value 0.992 | locus YJR043C, strain POL32, stronger effect = lower value 1.07 | locus YJR066W, strain TOR1, stronger effect = lower value 0.95
